Records with an inconclusive call do not appear. Calls of active or inactive are those of the source. The call rests on the fitted dose curve; in most records, active means well fitted inhibition curve with a large enough effect; inconclusive means small, poorly fitted or top-dose-only effect; inactive means flat fitted curve, though single readings scatter.
Tests used:
Assay in all cases: qHTS profiling for inhibitors of Plasmodium falciparum proliferation (AID 504749); further: nearly all actives have a fitted effect of over 60% in size
Details in all cases: P. falciparum in erythrocytes, SYBR Green DNA, 72 h; series mostly up to 28.7 µM
DIV30 = tested on: DIV30
In short: (§1)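 Parasite proliferation within erythrocytes, 72 h exposure. Endpoint: SYBR Green I fluorescence after overnight lysis at room temperature. Controls: 0.29 uM artemisinin, DMSO.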

Dd2 = tested on: Dd2
In short: as §1

ECU = tested on: ECU
In short: as §1

FAB9 = tested on: FAB9
In short: as §1

GB4 = tested on: GB4
In short: as §1

HB3 = tested on: HB3
In short: as §1

ICS = tested on: ICS
In short: as §1

JCK = tested on: JCK
In short: as §1

N140 = tested on: N140
In short: as §1

P93_24 = tested on: P93_24
In short: as §1

Measured: Potency

O=C(O)c1ccc[n+]([O-])c1
inactive: all assays above

c1ccc2[nH]ccc2c1
inactive: all assays above

COc1nccnc1NS(=O)(=O)c1ccc(N)cc1
inactive: all assays above

C[C@@H]1O[C@@H](OC[C@H]2O[C@@H](Oc3c(-c4ccc(O)c(O)c4)oc4cc(O)cc(O)c4c3=O)[C@H](O)[C@@H](O)[C@@H]2O)[C@H](O)[C@H](O)[C@H]1O
inactive: all assays above

O=C(NCN1CCOCC1)c1cnccn1
inactive: all assays above

O=C(O)COC(=O)Cc1ccccc1Nc1c(Cl)cccc1Cl
not listed: P93_24
inactive: all other assays above

CC(=O)Nc1ccc(OCCOCCOc2ccc(NC(C)=O)cc2)cc1
inactive: all assays above

CC(C)=CCC/C(C)=C/CO
inactive: all assays above

CC(=O)OCC(COC(C)=O)OC(C)=O
inactive: all assays above

O=C(Cn1ccnc1[N+](=O)[O-])NCc1ccccc1
inactive: all assays above

Nc1ncnc(Nc2ccccc2)n1
inactive: all assays above

CCOC(N)=O
inactive: all assays above

Cn1c(=O)c2c(ncn2CCO)n(C)c1=O
inactive: all assays above

COC(=O)c1cccnc1
not listed: P93_24
inactive: all other assays above

OCC(O)CS (centres undefined)
inactive: all assays above

C=CCNC(N)=S
inactive: all assays above

CCCCCCCC(=O)OCC(COC(=O)CCCCCCC)OC(=O)CCCCCCC
inactive: all assays above

C=CCSCC1Nc2cc(Cl)c(S(N)(=O)=O)cc2S(=O)(=O)N1 (centres undefined)
inactive: all assays above

CNCc1ccccc1
inactive: all assays above

CC[N+](C)(CC)CCOC(=O)C1c2ccccc2Oc2ccccc21
inactive: all assays above

NCC1CCC(C(=O)Oc2ccc(CCC(=O)O)cc2)CC1 (centres undefined)
inactive: all assays above

Cc1cccc(C)c1NC(=O)CC12CCCN1CCC2
inactive: all assays above

CC(=O)Oc1cccc(O)c1
not listed: P93_24
inactive: all other assays above

Cc1ncc(CO)c(CN)c1O
not listed: P93_24
inactive: all other assays above

O=C(O)CNC(=O)c1ccccc1I
inactive: all assays above

CC(C)CCCC(C)CCCC(C)CCCCC(C)CCCC(C)CCCC(C)C (centres undefined)
inactive: all assays above

CCOC(=O)c1cccnc1
inactive: all assays above

Nc1ccc(C(=O)Oc2ccccc2)c(O)c1
inactive: all assays above

CC(=O)NS(=O)(=O)c1ccc(N)cc1
not listed: P93_24
inactive: all other assays above

O=c1[nH]cnc2nc[nH]c12
inactive: all assays above

O=S1(=O)OC(c2ccc(O)cc2)(c2ccc(O)cc2)c2ccccc21
inactive: all assays above

CN(C(=O)c1c(O)c2ccccc2n(C)c1=O)c1ccccc1
inactive: all assays above

NC(=O)CC[C@@H](N)C(=O)O
not listed: P93_24
inactive: all other assays above

CCc1nnc(NS(=O)(=O)c2ccc(N)cc2)s1
inactive: all assays above

CC(C(=O)O)c1ccc2c(c1)Cc1cccnc1O2 (centres undefined)
inactive: all assays above

CCCCCCCCCCCCCCCCN
inactive: all assays above

CCCCC1(COC(=O)CCC(=O)O)C(=O)N(c2ccccc2)N(c2ccccc2)C1=O
inactive: all assays above

O=C(NCCCN1CCOCC1)c1ccc(Cl)cc1
inactive: all assays above

CCOc1ccc(C(=O)OCCN(CC)CC)cc1
inactive: all assays above

NC(N)=NCCN1CCCCCCC1
inactive: all assays above

Cc1cccc(C(=O)O)c1O
inactive: all assays above

Cc1cc(C)nc(NS(=O)(=O)c2ccc(N)cc2)n1
inactive: all assays above

CN1CCN(C(=O)C2CCCCC2)CC1
inactive: all assays above

CCN(CC)CC1CCCCN1CC(=O)N1c2ccccc2C(=O)Nc2cccnc21 (centres undefined)
inactive: all assays above

COc1ccc(C(=O)NCc2ccc(OCCN(C)C)cc2)cc1OC
inactive: all assays above

CC(=O)Oc1cccc(C)c1
inactive: all assays above

O=C1c2ccccc2S(=O)(=O)N1CCCCN1CCN(c2ncccn2)CC1
inactive: all assays above

O=c1[nH]c(=O)c2ccccc2o1
inactive: all assays above

C[N+](C)(C)CC[N+]1(C)Cc2c(Cl)c(Cl)c(Cl)c(Cl)c2C1
inactive: all assays above

CCCCCCCC(=O)OCC(O)CO (centres undefined)
inactive: all assays above
